Common to all, as to test: growth (OD600 after 10 h); higher = more growth (less inhibition)
The test system of assay [1] is E. coli TESEC Alr+ wild-type control. Conditions: compound 0.1 mM; raw OD600 reference: median of DMSO wells 0.241, cell-free background 0.041. The protocol: (§1)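 TESEC Mtb Alr E. coli, or the Alr+ wild-type control, in 384-well plates with Prestwick library compounds at 0.1 mM and 1% DMSO, across arabinose induction levels of 1E3 to 1E7 nM. Growth is read as OD600 after 10 h at 37 °C in triplicate biological replicates.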

Assay [2] has as its system E. coli TESEC Mtb Alr. Conditions: compound 0.1 mM. As to the method: as §1
Assay [3] relates to E. coli TESEC Mtb Asd. Conditions: compound 0.1 mM. As to the method:
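TESEC E. coli strains in which the native enzyme is deleted and replaced by arabinose-inducible Mtb Asd, DapB, CysH or TrpD, each grown in its selective medium. Strains were screened against the Prestwick library at 0.1 mM and 1% DMSO in 384-well format at low and high arabinose induction. Growth is read as OD600 after 10 h in triplicate.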

Assay [4] deals with E. coli TESEC Alr+ wild-type control. Conditions: compound 0.1 mM; raw OD600 reference: median of DMSO wells 0.49, cell-free background 0.052. The protocol: (§2)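 TESEC Mtb Alr E. coli (ΔaraC ΔtolC ΔentC Δalr ΔdadX, arabinose-inducible Mtb Alr) or the Alr+ wild-type control strain, grown in defined M9-fructose medium without D-alanine in 96-well plates with Prestwick library compounds at 0.1 mM and 1% DMSO. Low Alr induction is 0.1 µM arabinose and high induction is 10 mM arabinose.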

For assay [5], the system named is E. coli TESEC Mtb Alr. The conditions noted are these: compound 0.1 mM. As to the method: as §2
The source holds these as a separate data set.

[6] abbreviates: arabinose 1000 nM, raw OD600 reference: median of DMSO wells 0.294, cell-free background 0.041.
The mark [7] stands for this setting: arabinose 10000 nM, raw OD600 reference: median of DMSO wells 0.264, cell-free background 0.041.
[8] abbreviates: arabinose 100000 nM, raw OD600 reference: median of DMSO wells 0.201, cell-free background 0.041.
The mark [9] stands for this setting: arabinose 1000000 nM, raw OD600 reference: median of DMSO wells 0.193, cell-free background 0.041.
[10] abbreviates: arabinose 10000000 nM, raw OD600 reference: median of DMSO wells 0.146, cell-free background 0.041.
Where [11] appears, read: arabinose induction (level): High, raw OD600 reference: median of DMSO wells 0.331, cell-free background 0.041.
Where [12] appears, read: arabinose induction (level): Low, raw OD600 reference: median of DMSO wells 0.417, cell-free background 0.041.
The mark [13] stands for this setting: arabinose 100 nM, raw OD600 reference: median of DMSO wells 0.413, cell-free background 0.052.
[14] abbreviates: arabinose 10000000 nM, raw OD600 reference: median of DMSO wells […], cell-free background 0.052.

These results are taken from the supplement of paper PMC9262897, “Low-cost anti-mycobacterial drug discovery using engineered E. coli” (Nature Communications, 2022).

Molecules are shown by their SMILES. Where a name gives a salt, the structure may show the parent alone. ± gives the standard deviation of the averaged measurements.

With `Cc1cn([C@H]2C[C@H](N=[N+]=[N-])[C@@H](CO)O2)c(=O)[nH]c1=O` [Zidovudine, AZT], the growth stood at 0.0935 ± 0.0041 in assay [1]; 0.0804 ± 0.011 in assay [2] (setting [6]); 0.0544 ± 0.0014 in assay [2] (setting [7]); 0.0839 ± 0.0005 in assay [2] (setting [8]); 0.0604 ± 0.0022 in assay [2] (setting [9]); 0.103 ± 0.0045 in assay [2] (setting [10]). Besides, the growth in assay [3] (setting [11]) turned out to be 0.1 ± 0.0079; in assay [3] (setting [12]), 0.0819 ± 0.012; in assay [4] it was 0.199 ± 0.0087; in assay [5] (setting [13]), 0.166 ± 0.012; in assay [5] (setting [14]) it was 0.125 ± 0.017.
On to `CCS(=O)(=O)CCn1c([N+](=O)[O-])cnc1C` [Tinidazole], for which the growth in assay [1] turned out to be 0.237 ± 0.0086; in assay [2] (setting [6]) it was 0.286 ± 0.011; in assay [2] (setting [7]), 0.256 ± 0.0041; in assay [2] (setting [8]) it was 0.198 ± 0.0079; in assay [2] (setting [9]) it was 0.169 ± 0.0069; in assay [2] (setting [10]), 0.139 ± 0.005. The growth in assay [3] (setting [11]) was 0.345 ± 0.048; in assay [3] (setting [12]), 0.405 ± 0.013; in assay [4] it was 0.521 ± 0.092; in assay [5] (setting [13]), 0.402 ± 0.0095; in assay [5] (setting [14]) it was 0.315 ± 0.0068.
As to `O=P(O)(O)C(O)(Cn1ccnc1)P(=O)(O)O` [Zoledronic acid hydrate], the growth in assay [1] is 0.241 ± 0.0059; in assay [2] (setting [6]), 0.279 ± 0.0055; in assay [2] (setting [7]) it was 0.278 ± 0.0062; in assay [2] (setting [8]), 0.192 ± 0.022; in assay [2] (setting [9]) it was 0.211 ± 0.0037; in assay [2] (setting [10]) it was 0.134 ± 0.0016. The growth in assay [3] (setting [11]) amounted to 0.257 ± 0.083; in assay [3] (setting [12]) it was 0.357 ± 0.034; in assay [4], 0.596 ± 0.074; in assay [5] (setting [13]), 0.421 ± 0.011; in assay [5] (setting [14]) it was 0.294 ± 0.021.
As for `O=c1[nH]c(=O)n([C@H]2C[C@H](O)[C@@H](CO)O2)cc1C(F)(F)F` [Trifluridine], the growth in assay [1] was found to be 0.194 ± 0.02; in assay [2] (setting [6]) it was 0.213 ± 0.049; in assay [2] (setting [7]), 0.0994 ± 0.0099; in assay [2] (setting [8]) it was 0.121 ± 0.0045; in assay [2] (setting [9]), 0.082 ± 0.0069; in assay [2] (setting [10]), 0.135 ± 0.0027. The growth in assay [3] (setting [11]) was 0.13 ± 0.0033; in assay [3] (setting [12]) it was 0.203 ± 0.0098; in assay [4] it was 0.476 ± 0.016; in assay [5] (setting [13]), 0.077 ± 0.0037; in assay [5] (setting [14]), 0.129 ± 0.023.
As to `C[C@H]1O[C@H](O[C@H]2[C@H](O)[C@@H](O)[C@@H](O[C@@H]([C@H](O)[C@@H](O)C=O)[C@H](O)CO)O[C@@H]2CO)[C@H](O)[C@@H](O)[C@@H]1N[C@H]1C=C(CO)[C@@H](O)[C@H](O)[C@H]1O` [Acarbose], the growth in assay [1] came to 0.261 ± 0.0036; in assay [2] (setting [6]), 0.313 ± 0.0078; in assay [2] (setting [7]) it was 0.25 ± 0.005; in assay [2] (setting [8]) it was 0.244 ± 0.0037; in assay [2] (setting [9]) it was 0.182 ± 0.0045; in assay [2] (setting [10]), 0.145 ± 0.013. The growth in assay [3] (setting [11]) was 0.322 ± 0.026; in assay [3] (setting [12]), 0.476 ± 0.036; in assay [4] it was 0.458 ± 0.0055; in assay [5] (setting [13]), 0.396 ± 0.013; in assay [5] (setting [14]), 0.3792 ± 0.0032.
Consider `CN1C(=O)CC(c2ccccc2)C1=O` (stereo not drawn) [Phensuximide], for which the growth in assay [1] stood at 0.244 ± 0.0072; in assay [2] (setting [6]) it was 0.299 ± 0.0059; in assay [2] (setting [7]), 0.281 ± 0.0045; in assay [2] (setting [8]), 0.183 ± 0.022; in assay [2] (setting [9]) it was 0.231 ± 0.02; in assay [2] (setting [10]), 0.138 ± 0.011. In addition, the growth was 0.338 ± 0.022 in assay [3] (setting [11]); 0.401 ± 0.035 in assay [3] (setting [12]); 0.544 ± 0.076 in assay [4]; 0.431 ± 0.015 in assay [5] (setting [13]); 0.357 ± 0.0052 in assay [5] (setting [14]).
With `O=C1CC[C@@H](C(=O)N2CSC[C@H]2C(=O)O)N1` [Pidotimod], the growth in assay [1] came to 0.231 ± 0.0032; in assay [2] (setting [6]), 0.29 ± 0.003; in assay [2] (setting [7]), 0.261 ± 0.005; in assay [2] (setting [8]), 0.184 ± 0.032; in assay [2] (setting [9]), 0.217 ± 0.033; in assay [2] (setting [10]) it was 0.135 ± 0.0014. Moreover, the growth in assay [3] (setting [11]) worked out at 0.271 ± 0.059; in assay [3] (setting [12]), 0.415 ± 0.024; in assay [4], 0.536 ± 0.1; in assay [5] (setting [13]) it was 0.42 ± 0.011; in assay [5] (setting [14]), 0.335 ± 0.0057.
With `C=C[C@H]1CN2CC[C@H]1C[C@@H]2[C@@H](O)c1ccnc2ccc(OC)cc12` [Quinidine hydrochloride monohydrate], the growth in assay [1] was 0.22 ± 0.004; in assay [2] (setting [6]) it was 0.28 ± 0.019; in assay [2] (setting [7]) it was 0.265 ± 0.01; in assay [2] (setting [8]) it was 0.181 ± 0.0089; in assay [2] (setting [9]), 0.138 ± 0.0072; in assay [2] (setting [10]) it was 0.144 ± 0.0058. The growth in assay [3] (setting [11]) worked out at 0.239 ± 0.04; in assay [3] (setting [12]), 0.412 ± 0.012; in assay [4], 0.483 ± 0.07; in assay [5] (setting [13]) it was 0.4326 ± 0.004; in assay [5] (setting [14]) it was 0.356 ± 0.0089.
